The record followed here is PubChem BioAssay (NCATS).

Experiment [1] deals with Lysosomal acid glucosylceramidase (Homo sapiens) (UniProt P04062). Put plainly: Glucocerebrosidase-p2 (AID 348; in the data active means potency below about 10 µM; further: potency means the concentration at half of the fitted maximal effect). To be noted: purified GBA, blue fluorogenic substrate, 40 min. The method in brief: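 Compounds titrated from 0.6 nM upwards against 0.2 nM enzyme in pH 5.9 citric acid/KH2PO4, taurocholate, tween-20; blue fluorogenic substrate 80 uM, 40 min room temperature, stopped and read Ex 365/Em 440 for AC50.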

The nature of experiment [2]: AP1 Signaling Pathway (AID 357). Further: on the % scale 0 is the no-effect control and ±100 the full control effect. To be noted: ME-180 AP-1-bla reporter, EGF-induced, beta-lactamase ratio, 5 h; at 7.69 µM (top of the series) unless noted. The method in brief: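 ME-180 cells with beta-lactamase reporter under AP-1 response element, stimulated with EC50 EGF; compounds tested in titration series, 5 h at 37 °C. CCF4 substrate added 2.5 h at room temperature; 460/530 nm emission ratio gave %activity and AC50.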

Experiment [3] has as its target Cytochrome P450 1A2 (Homo sapiens) (UniProt P05177). Put plainly: p450-cyp1a2 (AID 410; calls by dose curve; further: potency means the concentration at half of the fitted maximal effect;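 on activity change, negative = inhibition: -100% = full effect of reference inhibitor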). The settings on record: recombinant CYP1A2, luciferin-ME demethylation, luminescence; series mostly up to 11.4 µM. The method in brief: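 Luminescent readout of luciferin formed from Luciferin-ME by human CYP1A2; data normalized against complete inhibition by 57 uM furafylline. Enzyme 20nM, substrate 100uM at Km, 100mM KPO4 buffer, 60 min reaction at room temperature.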

The nature of experiment [4]: NFAT Signaling Pathway (AID 444).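 Further: carbachol stimulus at about its EC50 of 1 µM final; on the % scale 0 is the no-effect control and ±100 the full control effect.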 To be noted: Jurkat NFAT-bla M1, carbachol, beta-lactamase ratio, 5 h; at 7.69 µM (top of the series) unless noted. An outline of the steps:
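Jurkat cells with NFAT-driven β-lactamase reporter and co-expressed M1 receptor, stimulated with carbachol (final 1 uM, ~EC50), compound titration, 5 h at 37 °C. CCF4 loaded 1 h at RT; 460/530 nm ratio gave %activity and AC50.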

Experiment [5] can be described thus: Stat Signaling Pathway (AID 446).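 Further: ME-180 cervical cancer cells given 40 pM IL-6 alongside compound; SIE-controlled beta-lactamase reporter measured as 460/530 nm FRET emission ratio; on the % scale 0 is the no-effect control and ±100 the full control effect.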 The settings on record: ME-180 (cervical carcinoma) SIE beta-lactamase reporter, IL-6 stimulated, 5 h; at 7.69 µM (top of the series) unless noted. An outline of the steps: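 IL-6/STAT signaling read in ME-180 cells via an SIE beta-lactamase reporter. Stimulus was 40 pM IL-6 (its AC50) for 5 hrs, so both activation and inhibition register.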
Experiment [6] has as its target Glucocorticoid receptor (Homo sapiens) (UniProt P04150). Put plainly: GR-GFP Redistribution (AID 450;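 active means compounds whose dose series gives a full or clear partial fitted curve of increased nuclear translocation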; further: potency means the concentration at half of the fitted maximal effect). The settings on record: U2OS GR-GFP nuclear translocation, laser cytometry, 2 h.
The target is the same in experiment [7]. Put plainly: GR-EFC Redistribution (AID 451; calls by dose curve; further: potency means the concentration at half of the fitted maximal effect). To be noted: CHO-K1 GR-EFC translocation, beta-gal luminescence, 2 h. An outline of the steps:
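CHO-K1 cells expressing nuclear EA and GR-ED fragments of b-gal; compounds titrated up to 46 uM final, 2 h at 37 C. GR nuclear translocation read as complemented b-gal luminescence after 1 h RT detection.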

Experiment [8] has as its target Mitogen-activated protein kinase 10 (Mus musculus) (UniProt Q61831). As to the kind of experiment: JNK3 AlphaScreen Assay (AID 530).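 Further: kinase came from lysate of stimulated human HepG2 cells; signal reports phosphorylation of biotinylated GST-cJun 1-79 at Ser73 with 10 µM ATP; on the % scale 0 is the no-effect control and ±100 the full control effect.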 The settings on record: JNK3 lysate, c-Jun phosphorylation; series mostly up to 11.4 µM. The method in brief: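 Pre-activated (IL-1β/TNFα) JNK3 in HepG2 lysates phosphorylates biotin-GST-cJun(1-79), 10 uM ATP; anti-phospho-cJun(Ser73) AlphaScreen read at room temperature, pH 7.6 Tris buffer. Compounds pre-incubated 15 min as titrations.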

The target in experiment [9] is 3',5'-cyclic-AMP phosphodiesterase 4B (Homo sapiens) (UniProt Q07343). Put plainly: qHTS Assay for Inhibitors of PDE-IV (AID 607; active means well fitted activation curve with a large enough effect in the main read-out, with a control signal flat, not every such curve was filed as active; further: % of control where 0% means no effect). The settings on record: HEK293 ACTOne CNG channel cells, membrane potential fluorescence; series mostly up to 22.9 µM. An outline of the steps:
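Live HEK293 cells with a modified cyclic nucleotide-gated (CNG) channel report intracellular cAMP via membrane-potential dye fluorescence (ex 535/em 590 nm). Endogenous PDE-IV was targeted. Compounds were tested at up to 22.9 uM final; RO 20-1724 100 uM served as control.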
On the technique in general: In qHTS, concentration-response curves come from the screen itself.

Experiment [10] addresses Cytochrome P450 2C19 (Homo sapiens) (UniProt P33261). Put plainly: qHTS Assay for Inhibitors and Substrates of Cytochrome P450 2C19 (AID 899; active means well fitted inhibition curve with a large enough effect; further: nearly all actives have a fitted effect of over 60% in size; further: potency means the concentration at half of the fitted maximal effect). The settings on record: recombinant CYP2C19, luciferin-H EGE luminescence; series mostly up to 11.4 µM. An outline of the steps: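 Signal comes from luciferase acting on luciferin released by CYP2C19-mediated hydroxylation of Luciferin-H EGE, 10uM (KM). Assay mix: 5nM enzyme, 50mM KPO4; 60 min at 37C with NADPH regeneration. Data normalized against 57uM ketoconazole.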

The structures appear in SMILES notation. Unmarked numbers belong to inactive results. Results filed as inconclusive are left out. Active and inactive are the calls of the source. Unless noted, the call rests on the fitted dose curve; in most records, active means well fitted curve in either direction with a large enough effect (not every such curve was filed as active); inconclusive means small, poorly fitted or top-dose-only effect, or another doubt; inactive means flat fitted curve, though single readings scatter.

Sequence of 3',5'-cyclic-AMP phosphodiesterase 4B (Homo sapiens) (Q07343 whole entry, looked up): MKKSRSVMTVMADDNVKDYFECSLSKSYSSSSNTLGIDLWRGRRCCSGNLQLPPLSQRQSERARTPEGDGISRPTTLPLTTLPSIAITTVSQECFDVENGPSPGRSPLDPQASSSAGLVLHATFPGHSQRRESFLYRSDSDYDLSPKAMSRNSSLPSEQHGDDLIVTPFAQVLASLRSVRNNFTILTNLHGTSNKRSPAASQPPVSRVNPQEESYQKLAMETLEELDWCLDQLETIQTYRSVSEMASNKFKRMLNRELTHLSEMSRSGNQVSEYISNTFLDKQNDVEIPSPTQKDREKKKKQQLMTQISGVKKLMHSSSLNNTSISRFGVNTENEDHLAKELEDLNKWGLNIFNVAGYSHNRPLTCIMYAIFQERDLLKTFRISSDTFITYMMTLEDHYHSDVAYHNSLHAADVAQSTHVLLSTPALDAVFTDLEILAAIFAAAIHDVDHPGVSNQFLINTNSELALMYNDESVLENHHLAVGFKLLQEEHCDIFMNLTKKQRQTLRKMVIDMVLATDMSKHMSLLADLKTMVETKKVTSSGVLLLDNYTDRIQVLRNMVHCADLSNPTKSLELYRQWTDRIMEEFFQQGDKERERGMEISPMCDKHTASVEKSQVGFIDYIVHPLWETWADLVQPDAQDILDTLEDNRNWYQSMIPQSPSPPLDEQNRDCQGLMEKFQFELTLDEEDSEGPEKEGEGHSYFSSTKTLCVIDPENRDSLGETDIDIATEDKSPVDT
Sequence of Lysosomal acid glucosylceramidase (Homo sapiens) (P04062 whole entry, looked up): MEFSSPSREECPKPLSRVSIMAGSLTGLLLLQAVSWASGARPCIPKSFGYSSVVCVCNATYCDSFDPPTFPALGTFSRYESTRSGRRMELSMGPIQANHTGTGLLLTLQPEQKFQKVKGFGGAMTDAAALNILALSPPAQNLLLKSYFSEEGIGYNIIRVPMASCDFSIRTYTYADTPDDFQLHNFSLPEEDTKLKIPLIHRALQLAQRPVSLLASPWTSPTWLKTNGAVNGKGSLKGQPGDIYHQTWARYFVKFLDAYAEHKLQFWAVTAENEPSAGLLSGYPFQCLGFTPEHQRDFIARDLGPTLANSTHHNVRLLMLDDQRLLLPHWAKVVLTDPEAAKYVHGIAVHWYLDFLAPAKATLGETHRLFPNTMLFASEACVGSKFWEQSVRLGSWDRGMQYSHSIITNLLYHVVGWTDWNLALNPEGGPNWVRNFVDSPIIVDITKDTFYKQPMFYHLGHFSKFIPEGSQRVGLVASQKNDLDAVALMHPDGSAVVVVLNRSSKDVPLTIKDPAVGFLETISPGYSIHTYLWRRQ
Sequence of Cytochrome P450 1A2 (Homo sapiens) (P05177 whole entry, looked up): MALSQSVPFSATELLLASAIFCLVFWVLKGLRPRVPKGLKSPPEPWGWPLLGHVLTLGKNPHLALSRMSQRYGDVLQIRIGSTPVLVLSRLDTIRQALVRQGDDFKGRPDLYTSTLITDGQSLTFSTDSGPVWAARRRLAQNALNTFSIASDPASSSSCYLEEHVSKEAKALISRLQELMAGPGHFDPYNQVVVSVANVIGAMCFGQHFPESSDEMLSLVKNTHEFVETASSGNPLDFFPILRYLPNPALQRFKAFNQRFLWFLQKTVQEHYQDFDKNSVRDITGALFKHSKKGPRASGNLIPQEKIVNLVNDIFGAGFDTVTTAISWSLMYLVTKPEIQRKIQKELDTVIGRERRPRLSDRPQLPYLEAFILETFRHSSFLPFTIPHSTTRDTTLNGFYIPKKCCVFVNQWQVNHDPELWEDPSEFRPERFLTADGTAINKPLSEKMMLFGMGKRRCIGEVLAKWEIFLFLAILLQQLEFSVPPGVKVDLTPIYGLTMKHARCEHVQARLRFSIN
Sequence of Glucocorticoid receptor (Homo sapiens) (P04150 whole entry, looked up): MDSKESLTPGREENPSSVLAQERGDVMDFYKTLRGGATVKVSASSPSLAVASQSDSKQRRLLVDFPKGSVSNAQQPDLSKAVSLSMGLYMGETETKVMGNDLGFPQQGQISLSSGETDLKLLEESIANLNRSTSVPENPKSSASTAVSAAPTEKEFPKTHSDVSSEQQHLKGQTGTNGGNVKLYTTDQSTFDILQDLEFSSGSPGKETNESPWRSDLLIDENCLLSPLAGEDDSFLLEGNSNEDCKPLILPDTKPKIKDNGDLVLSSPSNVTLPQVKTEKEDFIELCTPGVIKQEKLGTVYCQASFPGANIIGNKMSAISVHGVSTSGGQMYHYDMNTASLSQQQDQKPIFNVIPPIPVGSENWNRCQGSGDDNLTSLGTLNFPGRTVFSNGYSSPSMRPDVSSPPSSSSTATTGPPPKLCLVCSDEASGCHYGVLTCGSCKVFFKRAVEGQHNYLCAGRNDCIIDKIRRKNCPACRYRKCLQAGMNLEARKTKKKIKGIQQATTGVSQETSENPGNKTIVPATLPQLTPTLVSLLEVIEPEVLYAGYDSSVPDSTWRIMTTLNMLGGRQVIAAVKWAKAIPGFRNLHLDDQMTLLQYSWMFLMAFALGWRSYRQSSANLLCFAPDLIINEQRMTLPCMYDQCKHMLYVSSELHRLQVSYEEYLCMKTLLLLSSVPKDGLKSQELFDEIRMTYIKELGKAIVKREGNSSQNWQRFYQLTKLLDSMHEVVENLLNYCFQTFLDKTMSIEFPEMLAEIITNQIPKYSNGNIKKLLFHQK
Sequence of Cytochrome P450 2C19 (Homo sapiens) (P33261 whole entry, looked up): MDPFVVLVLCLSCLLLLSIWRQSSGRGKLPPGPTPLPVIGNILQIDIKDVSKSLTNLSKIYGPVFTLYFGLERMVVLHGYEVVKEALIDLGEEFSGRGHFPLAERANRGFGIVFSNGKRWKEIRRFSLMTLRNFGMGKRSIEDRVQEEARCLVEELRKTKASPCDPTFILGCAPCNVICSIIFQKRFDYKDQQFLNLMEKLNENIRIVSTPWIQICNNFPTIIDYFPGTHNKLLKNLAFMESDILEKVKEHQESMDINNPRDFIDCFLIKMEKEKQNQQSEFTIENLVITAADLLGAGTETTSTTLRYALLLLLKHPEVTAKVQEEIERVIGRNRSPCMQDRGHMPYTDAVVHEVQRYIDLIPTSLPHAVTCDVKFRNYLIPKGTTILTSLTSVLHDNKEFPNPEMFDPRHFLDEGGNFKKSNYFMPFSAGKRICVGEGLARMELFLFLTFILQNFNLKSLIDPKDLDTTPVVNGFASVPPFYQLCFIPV

Regarding `CN1CCc2nc(N)nc(-c3nc(N)nc4c3CN(C)CC4)c2C1`, the Potency in experiment [1] was more than 11.4 µM; in [6] it was more than 46 µM; in experiment [7] it was more than 9.22 µM. Also, the activity change, negative = inhibition in experiment [2] is 1.73%; in [3], -3.9% [at 2.29 µM]; in [4], 7.63%. Besides, the activity, negative = inhibition in [5] is 4.69%. Moreover, the Potency entry in experiment [8], in experiment [9] and in [10] was “inactive” in each case.

On to `CC[C@@H]1CC(=O)N(SC[C@H](N)C(=O)O)C1=O`, for which the Potency is more than 11.4 µM in experiment [1], more than 46 µM in [6] and more than 9.22 µM in experiment [7]. Besides, the results for the activity change, negative = inhibition in experiment [2] and in experiment [4] were 1.56% and 12.4%, respectively. For the same compound, the Potency entry in [3], in [8], in [9] and in [10] was “inactive” each time. Also, the activity, negative = inhibition in experiment [5] was 1.84%.

With `Nc1c(S(N)(=O)=O)cc(S(N)(=O)=O)cc1S(N)(=O)=O`, the Potency is more than 11.4 µM in experiment [1], more than 46 µM in experiment [6] and more than 9.22 µM in experiment [7]. For the same compound, the activity change, negative = inhibition is 2.78% in experiment [2] and 7.97% in experiment [4]. Besides, the Potency entry in experiment [3], in [8], in experiment [9] and in [10] was “inactive” throughout. Also, the activity, negative = inhibition in experiment [5] is 1.94%.

Turning to `N=C(c1ccc2ccccc2c1)c1ccccc1Cc1ccccc1`, the Potency in experiment [1] was more than 11.4 µM; in experiment [3], 0.501 µM (active); in [6], more than 46 µM; in experiment [7], more than 9.22 µM; in experiment [10], 3.98 µM (active). Also, the values for the activity change, negative = inhibition in experiment [2] and in [4] were 0.881% and -18%, respectively. Moreover, the activity, negative = inhibition in [5] was -1.68%. Also, the Potency entry in experiment [8] and in [9] was “inactive” each time.

Consider `Nc1ccc2[nH]cc(CCC(=O)O)c2c1`, for which the Potency was more than 11.4 µM in experiment [1], more than 46 µM in [6] and more than 9.22 µM in experiment [7]. In addition, the activity change, negative = inhibition in experiment [2] is 4.94%; in experiment [4] it was 4.67%. The Potency result in [3], in experiment [8], in experiment [9] and in [10] was “inactive” in each case. In addition, in experiment [5], the activity, negative = inhibition was 6.65%.

As to `C/C(=N\NC(=O)c1ccncc1)c1ccc2ccccc2c1O`, the Potency in experiment [1] is more than 11.4 µM; in [3] it was 3.98 µM (active); in experiment [6] it was more than 46 µM; in [7], more than 9.22 µM; in experiment [10], 0.501 µM (active). Further, the activity change, negative = inhibition is 7.91% in [2] and -7.25% in experiment [4]. Besides, the activity, negative = inhibition in [5] was -3.43%. The Potency entry in experiment [8] and in experiment [9] was “inactive” throughout.

As for `O=C(O)CC1(CC(=O)O)Nc2ccccc2SC1=O`, the Potency in experiment [1] is more than 11.4 µM; in [6] it was more than 46 µM; in [7] it was more than 9.22 µM. Besides, the activity change, negative = inhibition in experiment [2] is -1.59%; in experiment [3], 2% [at 2.29 µM]; in experiment [4], 5.68%. Further, the activity, negative = inhibition in experiment [5] is 2.07%. Moreover, the Potency entry in experiment [8], in experiment [9] and in experiment [10] was “inactive” throughout.

For `CC(C)CNc1nc(N)[nH]c(=O)c1NC=O`, the Potency was more than 11.4 µM in experiment [1], more than 46 µM in experiment [6] and more than 9.22 µM in experiment [7]. Moreover, the activity change, negative = inhibition was 9% in experiment [2] and -1.94% in [4]. Moreover, the Potency entry in [3], in [8], in experiment [9] and in experiment [10] was “inactive” in each case. The activity, negative = inhibition in [5] was 7.03%.

Regarding `OC[C@@H]1O[C@@H](O)[C@H](N=Cc2ccc3c(c2)OCO3)[C@@H](O)[C@@H]1O`, the Potency is more than 11.4 µM in experiment [1], more than 46 µM in [6] and more than 9.22 µM in experiment [7]. The activity change, negative = inhibition is 5.99% in experiment [2], -24.4% [at 2.29 µM] in experiment [3] and 3.26% in experiment [4]. Besides, in [5], the activity, negative = inhibition is 2.95%. For the same compound, the Potency entry in [8], in experiment [9] and in experiment [10] was “inactive” throughout.

For `CN(C)CCNc1ccccn1`, the Potency is more than 11.4 µM in [1], more than 46 µM in experiment [6] and more than 9.22 µM in experiment [7]. Besides, the results for the activity change, negative = inhibition in experiment [2] and in experiment [4] were -8.09% and 12.6%, respectively. For the same compound, the Potency entry in experiment [3], in experiment [8], in experiment [9] and in experiment [10] was “inactive” each time. For the same compound, in experiment [5], the activity, negative = inhibition is 3.69%.

For `CCCn1cnc2c(SCC(=O)O)nc(N)nc21`, the Potency was more than 11.4 µM in experiment [1], more than 46 µM in experiment [6] and more than 9.22 µM in experiment [7]. In addition, the figures for the activity change, negative = inhibition in [2] and in experiment [4] were 0.287% and -8.4%, respectively. The Potency entry in experiment [3], in experiment [8], in experiment [9] and in [10] was “inactive” each time. Besides, the activity, negative = inhibition in [5] was -4.97%.

Consider `Clc1ccc(-c2nnc(-c3cccc4ccccc34)o2)cc1Cl`, for which the Potency was more than 11.4 µM in experiment [1], 2 µM (active) in experiment [3], more than 46 µM in [6] and more than 9.22 µM in experiment [7]. In addition, the activity change, negative = inhibition in experiment [2] was -2.21%; in [4] it was 18.6%. For the same compound, the activity, negative = inhibition in experiment [5] is 10.3%. Besides, the Potency entry in [8], in [9] and in experiment [10] was “inactive” throughout.

As to `Cc1ccc([C@@]2(C)CC/C(=N/N=C3\CC[C@](C)(c4ccc(C)c(C)c4)c4cc(C)c(C)cc43)c3cc(C)c(C)cc32)cc1C`, the figures for the Potency in experiment [1], in experiment [6] and in [7] were more than 11.4 µM, more than 46 µM and more than 9.22 µM, respectively. Moreover, the activity change, negative = inhibition was 5.94% in experiment [2] and 7.12% in experiment [4]. Also, the Potency result in [3], in experiment [8], in experiment [9] and in experiment [10] was “inactive” each time. Also, in [5], the activity, negative = inhibition was 4.03%.

On to `O=[N+]([O-])c1cc(Cc2cc([N+](=O)[O-])c3cccnc3c2O)c(O)c2ncccc12`, for which the Potency in [1] was more than 11.4 µM; in experiment [6] it was more than 46 µM; in experiment [7], more than 9.22 µM; in experiment [10], 2.51 µM (active). Moreover, the values for the activity change, negative = inhibition in experiment [2], in experiment [3] and in experiment [4] were 18.2%, -31.1% [at 2.29 µM] and -16.4%, respectively. For the same compound, the activity, negative = inhibition in [5] was -1.87%. For the same compound, the Potency result in experiment [8] and in [9] was “inactive” each time.

`Cc1ccc(N(Cc2ccccc2)Cc2ccccc2)cc1`: the Potency is more than 11.4 µM in experiment [1], more than 46 µM in [6], more than 9.22 µM in [7] and 2 µM (active) in [10]. In addition, the activity change, negative = inhibition in experiment [2] is 4.21%; in [3], -24.2% [at 2.29 µM]; in [4], -17.4%. In addition, the activity, negative = inhibition in [5] was 3.16%. In addition, the Potency entry in experiment [8] and in [9] was “inactive” in each case.
